# Measurements reported in ChEMBL document CHEMBL3988442, “University of Dundee, Small-Polar-MMV Screening Library” (2021).
# Target: T1, Tyrosyl-tRNA synthetase, putative (Trypanosoma cruzi (strain CL Brener)) (UniProt Q4DSP6)
# T1 sequence (whole entry): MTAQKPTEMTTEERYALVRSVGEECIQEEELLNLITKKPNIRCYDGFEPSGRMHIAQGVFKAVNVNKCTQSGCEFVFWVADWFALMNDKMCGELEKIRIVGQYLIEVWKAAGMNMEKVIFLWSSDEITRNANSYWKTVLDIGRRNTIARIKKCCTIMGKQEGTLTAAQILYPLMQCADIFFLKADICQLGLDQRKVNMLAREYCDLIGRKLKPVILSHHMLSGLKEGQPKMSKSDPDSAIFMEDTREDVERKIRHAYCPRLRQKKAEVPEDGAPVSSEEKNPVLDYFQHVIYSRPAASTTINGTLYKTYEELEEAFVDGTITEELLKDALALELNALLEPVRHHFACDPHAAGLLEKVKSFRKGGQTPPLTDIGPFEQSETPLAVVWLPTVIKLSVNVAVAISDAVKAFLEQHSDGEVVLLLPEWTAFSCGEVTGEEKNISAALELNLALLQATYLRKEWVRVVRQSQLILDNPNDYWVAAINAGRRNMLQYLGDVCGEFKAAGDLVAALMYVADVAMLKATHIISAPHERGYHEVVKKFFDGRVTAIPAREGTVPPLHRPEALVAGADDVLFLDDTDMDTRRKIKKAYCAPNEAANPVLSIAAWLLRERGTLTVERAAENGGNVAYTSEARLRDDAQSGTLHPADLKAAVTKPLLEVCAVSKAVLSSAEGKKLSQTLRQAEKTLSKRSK
# Assay: Trypanosoma cruzi tyrosyl tRNA synthetase (TcYRS) _High Tyrosine SOP; further: in the data most compounds retested in dose-response had high values
# Format: functional
# Design: scale not given: direction of the effect not stated beside the values
# Conditions: 30 µM
row,Compound,Percent Effect
1,CN(C)C(=O)COC[C@]12COC[C@H]1CN(CC1CCC1)C2,2.15%
2,COCCN1CC[C@H](O)[C@@H]1Cc1ccccc1,5.29%
3,Cc1cc(O)nc(C2CCCN(Cc3ccncc3)C2)n1 (stereo not given),1.07%
4,CN(C)C(=O)c1ccc2c(c1)N(C)C(CC(=O)NCc1ccno1)CO2 (stereo not given),7.37%
5,COc1c(CNCc2ccc(C(=O)NC3CC3)cc2)c(C)nn1C,1.04%
6,CN(C)CC1CN(C(=O)NCc2ccccc2)Cc2nccn2C1 (stereo not given),3.12%
7,CC(=O)NCC(=O)N1CCC2(CC1)CN(c1cccnc1)C(=O)CO2,-1.08%
8,O=C(NCCN1CCOCC1)c1cc(-c2ccc3c(c2)CCO3)n[nH]1,5.29%
9,CC(C)c1cc(NC(=O)CN2CCCC2Cn2cccn2)on1 (stereo not given),7.39%
10,CCC(=O)Nc1nnc(CCCOc2ccccc2)s1,7.41%
11,Cc1cc(C)n(C2CCCN(C(=O)C3=NN(C)C(=O)CC3)C2)n1 (stereo not given),8.37%
12,CC1CCc2nc(O)c(C(=O)NCc3cccc(F)c3)cc2C1 (stereo not given),-1.06%
13,Cc1nc2c(c(NC3CC3)n1)CCN(C(=O)C(C)(C)O)CC2,3.24%
14,CCCN1CCC(N(Cc2ncc(C)o2)C(C)=O)C1 (stereo not given),3.23%
15,O=C1NCCN1C1CCCN(Cc2coc(-c3ccc(F)cc3)n2)C1 (stereo not given),5.94%
16,Cc1noc(C)c1CN(C)CC1CCCN1c1cccnn1 (stereo not given),6.67%
17,Cc1noc(C)c1CN1C(=O)[C@H]2CC[C@@H]1CN(Cc1cccnc1N)C2,0%
18,Cc1cc(C)n(CC2CCCCN2Cc2cscn2)n1 (stereo not given),7.62%
19,Cc1cc(CNC(=O)C2CCCCN2C(=O)OC(C)(C)C)no1 (stereo not given),3.23%
20,O=C(c1csc(-c2cccs2)n1)N1CCCC1Cn1cccn1 (stereo not given),3.45%

row,Compound,Percent Effect
1,O=C(CSCC1CC1)N1CCCC(c2nccn2Cc2ccncc2)C1 (stereo not given),3.16%
2,CCN1CC(C(=O)N2CCC(Oc3ccccc3Cl)CC2)CC1=O (stereo not given),3.12%
3,CNC(=O)CCNC(=O)c1cccc(Cn2nc(C)cc2C)c1,6.32%
4,CN(CC(=O)N1CCCC1Cn1cccn1)C1CC1 (stereo not given),1.48%
5,O=C(Cn1nc(-c2ccc(F)cc2)oc1=O)Nc1ccccc1,6.37%
6,Cc1cnccc1N1CCCN(C(=O)CCCc2cn[nH]c2)CC1,1.07%
7,Cc1ncccc1CNCC1CCN(CC(O)c2ccccc2)CC1 (stereo not given),6.25%
8,CCc1nc(CN(C)C2CCN(Cc3cnc(C)cn3)C2)no1 (stereo not given),8.37%
9,CSc1ccc(NC(=O)Nc2ccc3c(c2)N(S(C)(=O)=O)CC3)cc1,-6.35%
10,O=C(Cn1ccc2c(Cl)cccc21)N[C@@H](C(=O)O)c1ccccc1,-7.41%
11,Cc1ccc(C2CSCCN2C(=O)c2ccsc2)o1 (stereo not given),1.07%
12,COc1ccc(NC(=O)CNc2ccc(Br)cc2F)cc1,-14.9%
13,CNS(=O)(=O)c1cccc(CNc2cc(C(F)(F)F)ccn2)c1,4.43%
14,CN(C)c1ccc(CCNC(=O)C2CCC(=O)N(C3CCCC3)C2)cc1 (stereo not given),2.73%
15,CC(C)c1nn(C)c(N2CCOCC2)c1CN[C@H](C)CO,5.42%
16,Cc1nccn1CC1CCCN1S(=O)(=O)Cc1ccon1 (stereo not given),5.42%
17,COc1cccc(OCCNC(=O)CN2CCN(C)CC2C)c1 (stereo not given),3.96%
18,Cc1cc(C)cc(N(C)S(=O)(=O)c2cc(C(=O)O)cs2)c1,-1.48%
19,CCOc1cccc(C(C)NCc2ccc(OC)c(OC)c2OC)c1 (stereo not given),7.1%
20,CC(NC(=O)CNCCn1cccn1)c1ccc2c(c1)CCCC2 (stereo not given),12.6%

# Target: T1, Tyrosyl-tRNA synthetase, putative (Trypanosoma cruzi (strain CL Brener))
# Assay: Trypanosoma cruzi tyrosyl tRNA synthetase (TcYRS) SOP
# Format: functional
# Design: scale not given: direction of the effect not stated beside the values
# Conditions: 30 µM
row,Compound,Percent Effect
1,CN(C)C(=O)COC[C@]12COC[C@H]1CN(CC1CCC1)C2,3.7%
2,COCCN1CC[C@H](O)[C@@H]1Cc1ccccc1,7.69%
3,Cc1cc(O)nc(C2CCCN(Cc3ccncc3)C2)n1 (stereo not given),11.7%
4,CN(C)C(=O)c1ccc2c(c1)N(C)C(CC(=O)NCc1ccno1)CO2 (stereo not given),10.3%
5,COc1c(CNCc2ccc(C(=O)NC3CC3)cc2)c(C)nn1C,12.7%
6,CN(C)CC1CN(C(=O)NCc2ccccc2)Cc2nccn2C1 (stereo not given),6.17%
7,CC(=O)NCC(=O)N1CCC2(CC1)CN(c1cccnc1)C(=O)CO2,10.3%
8,O=C(NCCN1CCOCC1)c1cc(-c2ccc3c(c2)CCO3)n[nH]1,7.69%
9,CC(C)c1cc(NC(=O)CN2CCCC2Cn2cccn2)on1 (stereo not given),6.17%
10,CCC(=O)Nc1nnc(CCCOc2ccccc2)s1,5.13%
11,Cc1cc(C)n(C2CCCN(C(=O)C3=NN(C)C(=O)CC3)C2)n1 (stereo not given),25.9%
12,CC1CCc2nc(O)c(C(=O)NCc3cccc(F)c3)cc2C1 (stereo not given),0%
13,Cc1nc2c(c(NC3CC3)n1)CCN(C(=O)C(C)(C)O)CC2,7.69%
14,CCCN1CCC(N(Cc2ncc(C)o2)C(C)=O)C1 (stereo not given),1.24%
15,O=C1NCCN1C1CCCN(Cc2coc(-c3ccc(F)cc3)n2)C1 (stereo not given),15.8%
16,Cc1noc(C)c1CN(C)CC1CCCN1c1cccnn1 (stereo not given),18.8%
17,Cc1noc(C)c1CN1C(=O)[C@H]2CC[C@@H]1CN(Cc1cccnc1N)C2,-5.13%
18,Cc1cc(C)n(CC2CCCCN2Cc2cscn2)n1 (stereo not given),11.8%
19,Cc1cc(CNC(=O)C2CCCCN2C(=O)OC(C)(C)C)no1 (stereo not given),13.6%
20,O=C(c1csc(-c2cccs2)n1)N1CCCC1Cn1cccn1 (stereo not given),6.17%

row,Compound,Percent Effect
1,O=C(CSCC1CC1)N1CCCC(c2nccn2Cc2ccncc2)C1 (stereo not given),10.3%
2,CCN1CC(C(=O)N2CCC(Oc3ccccc3Cl)CC2)CC1=O (stereo not given),-30.9%
3,CNC(=O)CCNC(=O)c1cccc(Cn2nc(C)cc2C)c1,7.69%
4,CN(CC(=O)N1CCCC1Cn1cccn1)C1CC1 (stereo not given),8.86%
5,O=C(Cn1nc(-c2ccc(F)cc2)oc1=O)Nc1ccccc1,21.9%
6,Cc1cnccc1N1CCCN(C(=O)CCCc2cn[nH]c2)CC1,7.5%
7,Cc1ncccc1CNCC1CCN(CC(O)c2ccccc2)CC1 (stereo not given),17.7%
8,CCc1nc(CN(C)C2CCN(Cc3cnc(C)cn3)C2)no1 (stereo not given),21.5%
9,CSc1ccc(NC(=O)Nc2ccc3c(c2)N(S(C)(=O)=O)CC3)cc1,-14.1%
10,O=C(Cn1ccc2c(Cl)cccc21)N[C@@H](C(=O)O)c1ccccc1,-2.56%
11,Cc1ccc(C2CSCCN2C(=O)c2ccsc2)o1 (stereo not given),6.17%
12,COc1ccc(NC(=O)CNc2ccc(Br)cc2F)cc1,-13%
13,CNS(=O)(=O)c1cccc(CNc2cc(C(F)(F)F)ccn2)c1,3.7%
14,CN(C)c1ccc(CCNC(=O)C2CCC(=O)N(C3CCCC3)C2)cc1 (stereo not given),11.1%
15,CC(C)c1nn(C)c(N2CCOCC2)c1CN[C@H](C)CO,6.17%
16,Cc1nccn1CC1CCCN1S(=O)(=O)Cc1ccon1 (stereo not given),3.8%
17,COc1cccc(OCCNC(=O)CN2CCN(C)CC2C)c1 (stereo not given),18.3%
18,Cc1cc(C)cc(N(C)S(=O)(=O)c2cc(C(=O)O)cs2)c1,3.7%
19,CCOc1cccc(C(C)NCc2ccc(OC)c(OC)c2OC)c1 (stereo not given),21%
20,CC(NC(=O)CNCCn1cccn1)c1ccc2c(c1)CCCC2 (stereo not given),26.8%
